CYP2C9 inh – human CYP2C9 inhibition. P11712. CYP2C9 Supersomes, luciferin-H conversion, luminescence. inhibition, % at 5 µM. 20% of 96,000 active. AID 777;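 active = blocking of liver enzyme CYP2C9 beyond about 50% at 5 µM, limit read from the data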
Cav3 T inh – blocks human Cav3.2 T-type calcium channel | B-score at 10 µM | 4% of 100,000 active | AID 449739 | Cav3.2-expressing cells, Fluo-4 calcium fluorescence FDSS; hits give low values;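 active = single-dose well whose peak fluorescence ratio is a statistical outlier from its plate by either plate-standardised score or position-corrected B-score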
Target sequence (O95180 whole entry, looked up): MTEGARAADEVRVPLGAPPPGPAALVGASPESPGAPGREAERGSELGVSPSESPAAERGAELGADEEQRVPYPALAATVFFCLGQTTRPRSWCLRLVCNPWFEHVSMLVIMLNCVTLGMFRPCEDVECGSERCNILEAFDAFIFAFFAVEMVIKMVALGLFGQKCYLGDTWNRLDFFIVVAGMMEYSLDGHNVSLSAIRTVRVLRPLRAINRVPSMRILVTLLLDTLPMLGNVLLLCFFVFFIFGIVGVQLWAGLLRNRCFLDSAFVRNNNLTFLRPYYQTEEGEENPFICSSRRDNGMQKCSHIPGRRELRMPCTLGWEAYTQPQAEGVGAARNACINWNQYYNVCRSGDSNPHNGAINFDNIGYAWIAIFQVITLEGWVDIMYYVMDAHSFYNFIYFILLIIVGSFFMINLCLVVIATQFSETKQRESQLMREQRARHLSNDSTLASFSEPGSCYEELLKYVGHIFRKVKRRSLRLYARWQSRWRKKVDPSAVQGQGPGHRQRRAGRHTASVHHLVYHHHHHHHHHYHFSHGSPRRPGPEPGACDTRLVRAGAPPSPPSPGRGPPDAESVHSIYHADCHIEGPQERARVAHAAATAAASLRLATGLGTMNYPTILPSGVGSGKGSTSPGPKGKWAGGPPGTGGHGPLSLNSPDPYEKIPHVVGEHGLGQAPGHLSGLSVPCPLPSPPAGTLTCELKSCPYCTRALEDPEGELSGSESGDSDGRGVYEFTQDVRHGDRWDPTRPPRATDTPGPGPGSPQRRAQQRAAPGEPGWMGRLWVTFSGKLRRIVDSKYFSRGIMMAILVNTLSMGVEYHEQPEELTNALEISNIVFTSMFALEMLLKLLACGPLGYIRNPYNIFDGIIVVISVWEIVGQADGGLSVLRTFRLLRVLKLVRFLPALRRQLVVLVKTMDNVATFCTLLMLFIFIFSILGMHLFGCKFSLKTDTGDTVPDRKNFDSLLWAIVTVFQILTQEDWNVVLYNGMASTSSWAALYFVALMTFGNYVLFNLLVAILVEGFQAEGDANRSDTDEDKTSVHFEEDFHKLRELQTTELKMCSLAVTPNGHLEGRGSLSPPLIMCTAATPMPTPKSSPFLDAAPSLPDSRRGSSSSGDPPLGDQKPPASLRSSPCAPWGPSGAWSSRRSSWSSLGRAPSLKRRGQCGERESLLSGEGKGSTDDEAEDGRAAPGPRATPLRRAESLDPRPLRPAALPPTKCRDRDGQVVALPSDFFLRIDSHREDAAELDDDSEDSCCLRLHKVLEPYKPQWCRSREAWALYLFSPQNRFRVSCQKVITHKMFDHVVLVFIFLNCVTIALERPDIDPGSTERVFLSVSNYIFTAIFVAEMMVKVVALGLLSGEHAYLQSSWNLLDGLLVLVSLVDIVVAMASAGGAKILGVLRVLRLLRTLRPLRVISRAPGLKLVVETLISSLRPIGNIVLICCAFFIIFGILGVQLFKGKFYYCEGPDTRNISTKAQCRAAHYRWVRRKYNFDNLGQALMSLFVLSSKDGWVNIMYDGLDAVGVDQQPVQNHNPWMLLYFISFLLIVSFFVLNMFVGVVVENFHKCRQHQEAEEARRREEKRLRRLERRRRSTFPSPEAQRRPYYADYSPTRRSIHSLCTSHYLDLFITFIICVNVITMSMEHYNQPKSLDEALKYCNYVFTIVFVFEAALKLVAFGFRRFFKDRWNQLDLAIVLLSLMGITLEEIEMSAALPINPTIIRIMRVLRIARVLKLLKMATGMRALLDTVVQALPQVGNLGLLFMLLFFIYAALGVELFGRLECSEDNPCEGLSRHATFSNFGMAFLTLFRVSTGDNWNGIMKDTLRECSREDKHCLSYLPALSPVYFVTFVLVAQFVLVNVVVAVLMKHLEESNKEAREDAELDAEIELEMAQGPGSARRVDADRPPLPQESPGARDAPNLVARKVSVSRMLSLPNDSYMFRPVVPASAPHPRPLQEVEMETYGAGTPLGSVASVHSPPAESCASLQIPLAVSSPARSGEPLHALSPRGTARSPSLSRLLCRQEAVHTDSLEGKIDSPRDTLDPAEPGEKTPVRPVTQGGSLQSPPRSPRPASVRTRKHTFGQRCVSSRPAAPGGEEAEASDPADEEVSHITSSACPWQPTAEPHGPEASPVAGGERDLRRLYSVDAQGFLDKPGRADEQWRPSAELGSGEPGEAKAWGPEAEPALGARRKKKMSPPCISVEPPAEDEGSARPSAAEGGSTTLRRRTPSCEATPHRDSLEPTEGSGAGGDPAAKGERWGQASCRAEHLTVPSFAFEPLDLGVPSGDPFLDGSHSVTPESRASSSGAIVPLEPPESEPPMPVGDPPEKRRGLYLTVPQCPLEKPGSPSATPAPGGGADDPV
CYP2C19 inhib – human CYP2C19 inhibition. P33261. CYP2C19 Supersomes, luciferin-H EGE luminescence, 30 min. inhibition, % at 5 µM. 21% of 96,000 active;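 active = CYP2C19 inhibition above a set limit at 5 µM in the primary screen, cut at about 50% in these data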;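 also: plate controls were negative control wells for no effect and 2.5 mM tranylcypromine positive control for full effect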
CYP2C19 act – increases human CYP2C19 enzyme activity; recombinant CYP2C19, luciferin-H EGE luminescence; hits give high values; 0 = fully inhibited enzyme, 1 = untreated enzyme; activation factor at 5 µM; AID 1025; P33261; 96,000 tested, under 10 active;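 active = activation factor of at least 2 at 5 µM in the primary screen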;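 also: 0 = wells with 2.5 mM tranylcypromine and 1 = vehicle-only wells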
CYP2C9 activ – increases human cytochrome P450 2C9 activity; P11712; recombinant CYP2C9, luciferin-H conversion, luminescence; hits give high values; factor 1 = untreated enzyme, 0 = blocked; activation factor at 5 µM; 1.4% of 96,000 active; AID 1024;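 active = activation factor of 2 or more for CYP2C9 at a 5 µM dose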;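 also: 0 = sulfaphenazole-blocked wells and 1 = vehicle-only wells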
* hit, by the source's call; / = no result given. Rows were chosen to be rich in hits. Some 27% of all compounds tested hit in one or more screens of this group.

SMILES	CYP2C9 inh	Cav3 T inh	CYP2C19 inhib	CYP2C19 act	CYP2C9 activ
CCCCOc1ccccc1NC(=O)CSc1nnnn1C(C)(C)C	74*	-4.3	56*	0.4	0.3
CCCCC(=O)Nc1nnc(SCC(=O)N2CCN(c3ccccc3OC)CC2)s1	2	0.65	6	0.9	1
Cc1cccc(NC(=S)N2CCC(C(=O)c3ccc(F)cc3)CC2)c1C	-4	-3.2	35	0.6	1
COCCn1nnnc1CN1CCC(Cc2ccccc2)CC1	/	0.86	/	/	/
O=C(CN(Cc1ccc(F)cc1)C(=O)CCC(=O)Nc1ccccn1)NCc1ccco1	31	/	31	0.7	0.7
Cc1ccc(S(=O)(=O)N(CC(O)CN(C)C)c2ccccc2)cc1 (stereo unspecified)	25	1.5	-5	1	0.7
COc1ccc(CCNC(=O)c2cnn3cccnc23)cc1OC	-7	0.092	27	0.7	1.1
C=CCSc1nc(-c2ccc3c(c2)OCO3)cc(C(F)(F)F)c1C#N	39	/	26	0.7	0.6
Cc1noc(C)c1CSc1nc2ccccc2c(=O)n1-c1ccc(F)cc1F	94*	/	39	0.6	0.1
CCS(=O)(=O)/N=C(\N)c1ccccc1	-23	/	5	0.9	1.2
CCOC(=O)C1=C(C)Nc2nc(=S)[nH]n2C1c1ccc(Cl)cc1 (stereo unspecified)	28	0.061	37	0.6	0.7
Cc1c(-c2ccccc2)nc(N)c(C#N)c1-c1ccco1	45	-0.15	69*	0.3	0.5
O=C(Nc1ccccc1Sc1ccccc1)c1ccccc1F	/	-1.6	/	/	/
Cc1ccccc1OCC(=O)Nc1ccc2c(c1)COC2=O	26	0.1	24	0.8	0.7
Cn1cnnc1SCC(=O)Nc1cccc(C(=O)O)c1	-5	0.12	-3	1	1.1
O=C(COC(=O)C1(c2ccc(Cl)cc2)CCCC1)NC1CCS(=O)(=O)C1 (stereo unspecified)	4	0.62	27	0.7	1
CCOC(=O)CNC(=O)CSc1nc2nc(C)c(Br)cc2[nH]1	61*	1.2	60*	0.4	0.4
CCOc1ccccc1NC(=O)CN(Cc1ccccc1)S(C)(=O)=O	42	-1.1	94*	0.1	0.6
Cc1cccc(Nc2nc(N)nc(CSc3nccn3C)n2)c1	12	0.081	12	0.9	0.9
O=C(CCn1cccc1)Nc1cc(F)ccc1F	12	0.75	35	0.6	0.9
O=C(NNC(=O)c1cc(-c2ccccc2)nc2ccccc12)Nc1cccc(Cl)c1	75*	-1.1	24	0.8	0.3
C=CCOC(=O)C1=C[C@H](c2ccc(Br)cc2)C[C@H](OCc2ccc(CO)cc2)O1	/	-0.48	/	/	/
CC(C)N(Cc1nc2ccccc2[nH]1)C(C)C	6	0.17	1	1	0.9
O=c1oc2ccccc2cc1-c1cn2cccnc2n1	25	-0.56	57*	0.4	0.8
COC(=O)C(C)N(C(=O)c1cccc2ccccc12)c1c(C)cccc1C (stereo unspecified)	36	-7.1*	26	0.7	0.6
SMILES	CYP2C9 inh	Cav3 T inh	CYP2C19 inhib	CYP2C19 act	CYP2C9 activ
CCOC(=O)c1cccc(NC(=O)C2CCCN(S(=O)(=O)c3c(C)n[nH]c3C)C2)c1 (stereo unspecified)	88*	-0.062	66*	0.3	0.1
Cc1nnc(SC(C)C(=O)Nc2ccc(S(=O)(=O)N3CCCCCC3)cc2)s1 (stereo unspecified)	44	-2.7	25	0.7	0.6
CC(C)n1c(SCC(=O)c2ccc3c(c2)OCCO3)nc2c1c(=O)n(C)c(=O)n2C	26	-0.031	14	0.9	0.7
S=C1N(c2ccccc2)C(c2ccc(Cl)cc2)N2CCCN12 (stereo unspecified)	44	-4.8*	63*	0.4	0.6
O=C(c1ccccc1-c1ccccc1)N1CCN(c2ccccn2)CC1	73*	/	40	0.6	0.3
Cc1ccc(C)c(NS(=O)(=O)c2cc(C(=O)Nc3cccc(N(C)S(C)(=O)=O)c3)ccc2C)c1	79*	-4.4*	24	0.8	0.2
CN(C)c1ccc(N/C=C/C(=O)c2ccccc2)cc1	73*	-2.7	99*	0	0.3
COc1cc(C)nc(N2CCC(C(=O)NC3CCCCC3)CC2)n1	28	1	46	0.5	0.7
COc1ccc(CNc2nc3ccccc3n2Cc2ccccc2)cc1OC	66*	-5.4*	53*	0.5	0.3
O=C1N(c2ccc(Cl)c(Cl)c2)CN(Cc2ccccc2)CN1n1cnnc1	-16	0.052	-8	1.1	1.2
CCCCCOc1ccc(CSc2ncn[nH]2)cc1	/	-1.2	/	/	/
c1ccc(COc2ccc(OCCOCCn3cncn3)cc2)cc1	30	0.18	31	0.7	0.7
ONC(=Nc1ccc(Cl)cc1)c1ccccc1	24	/	91*	0.1	0.8
O=c1[nH]cnc2c1cnn2Cc1ccccc1	9	-0.046	20	0.8	0.9
CS(=O)(=O)N(CC(=O)Nc1ccc2c(c1)OCO2)c1ccccc1	21	0.52	27	0.7	0.8
COc1ccccc1NC(=O)c1ccccc1NS(C)(=O)=O	19	0.76	-2	1	0.8
CCn1c(SCc2nc3ccccc3c(=O)[nH]2)nnc1-c1ccncc1	37	-0.02	94*	0.1	0.6
CCOc1cc(C(=O)Nc2ccc3c4c(cccc24)C(=O)N3CC)cc(OCC)c1OCC	57*	-1.1	7	0.9	0.4
O=C(NCc1ccco1)c1cccc(NC(=O)c2ccccc2)c1	93*	0.69	38	0.6	0.1
O=C(CCC1CCCC1)N[C@@H](Cc1ccc(O)cc1)C(=O)O	/	1.2	/	/	/
COc1ccc(S(=O)(=O)N2CCCN(Cc3cccc(F)c3)CC2)cc1	-55	0.27	60*	0.4	1.6
CCOC(=O)C1=C(CC)Nc2ccccc2N=C1NC(=O)c1cc(S(=O)(=O)N(C)C)ccc1Cl	68*	0.066	-2	1	0.3
CCCC(=O)c1c[nH]c(C(=O)NCCCN2CCOCC2)c1	-16	-0.071	-13	1.1	1.2
CCOC(=O)C1CCN(C(=O)CN(c2cc(OC)ccc2OC)S(=O)(=O)c2ccccc2)CC1	45	0.13	17	0.8	0.6
COc1cc(OC)c(C2SCCN2S(=O)(=O)c2ccc(F)cc2)cc1OC (stereo unspecified)	32	-1	60*	0.4	0.7
CCCNC(=S)Nc1ccc(Oc2ccccc2)cc1	42	-1.1	68*	0.3	0.6
Cc1ccc(CNCCC2=CCCCC2)cc1	-4	0.083	94*	0.1	1
CCCCC(=O)NCCc1ccc(S(N)(=O)=O)cc1	-11	0.2	-13	1.1	1.1
Fc1ccc2c(c1)C(c1ccc(N3CCOCC3)cc1)=NNC(c1cccs1)=N2	84*	-1.9	90*	0.1	0.2
O=S(=O)(N1CCCCC1)n1nnc2ccccc21	-16	-0.042	82*	0.2	1.2
